Assay results reported in PubChem BioAssay AID2284330 (EPA ToxCast).
Inconclusive results are not listed. Activity calls are given as the source filed them. How the source made its calls: active means hit-call score of the fitted dose curve at least 0.9, where 1 is the maximum; inconclusive means response in the unintended direction; inactive means score below 0.9.

test system: frog Glucocorticoid Receptor (GR), gene 397897; assay: ATG_frGR_EcoTox2: Attagene TRANS-FACTORIAL EcoTox-2 HepG2 Assay for frog Glucocorticoid Receptor (GR)
Procedure: ATG_EcoTox2 is a cell-based, multiplexed assay created by modifying the existing Attagene TRANS-FACTORIAL system to include a panel of nuclear receptors from some or all the following species: human (Homo sapiens), african clawed frog (Xenopus laevis), rainbow trout (Oncorhynchus mykiss), japanese medaka (Oryzias latipes), and zebrafish (Danio rerio). The ECOTOX2-FACTORIAL format uses HepG2, a human liver cell line, with measurements taken at 24 hours after chemical dosing in a 24-well plate. ATG_frGR_EcoTox2 is one of 29 assay components calculated in the ATG_EcoTox2 assay. It is designed to make measurements of mRNA induction, a form of inducible reporter, as detected with fluorescence intensity signals by Reverse transcription polymerase chain reaction (RT-PCR) and Capillary electrophoresis technology.The assay endpoint ATG_frGR_EcoTox2 was analyzed in the positive analysis fitting direction relative to DMSO as the negative control and baseline of activity. Using a type of inducible reporter, measures of mRNA for gain-of-signal activity can be used to understand the reporter gene at the transcription factor-level as they relate to the gene for glucocorticoid receptor. Furthermore, this assay endpoint can be referred to as a primary readout, because this assay has produced multiple assay endpoints where this one serves a reporter gene function. To generalize the intended target to other relatable targets, this assay endpoint is annotated to the nuclear receptor intended target family, where the subfamily is steroidal.
Human liver HepG2 cells are transiently transfected with multiple reporter transcription units (MRTUs) in 6-well plates using FuGene 6 reagent (Roche; 3 ml FuGene/1 mg DNA). The MRTU constructs are regulated by a cis-regulating element (promoter). Each RTU expresses a GAL4-UAS that regulates the transcription of a nearby target reporter gene sequence. A major difference between the CIS and TRANS system is that in CIS activities of endogenous TFs are measured, whereas the TRANS assay evaluates changes in activities of exogenous, chimeric NR-Gal4 proteins. […] At the end of 24 hour incubation, total RNA was isolated using TriZol reagent (Invitrogen). The isolated RNA is then reverse-transcribed using oligo(dT) primer and Mo-MLV reverse transcriptase (Invitrogen) with DNAse I (Ambion) treatment for 30 min. The one-tenth of the produced cDNA was amplified by PCR using Taq DNA polymerase (Invitrogen) and two reporter sequence-specific primers. The PCR products were fluorescently labeled by primer extension with 6-arboxyfluorescein (6-FAM) 5'-labeled reporter sequence-specific primer (2 min at 95 C, 20 s at 68 C and 10 min at 72 C) and these products were digested with 5U of HpaI (New England Biolabs) for 2h at 37 C. The fragments were purified using Qiaquick PCR columns (Qiagen), analyzed on an ABI 3130xL genetic analyzer (Applied Biosystems) with peak positions identified by using a set of X-rhodamine (ROX)-labeled MapMarker1000 molecular weight standards (BioVentures). The raw capillary electrophoresis data was processed using Attagraph software (Attagene).

Compound	outcome	AC50
CC(C)OC(=O)C(C)(C)Oc1ccc(C(=O)c2ccc(Cl)cc2)cc1	inactive	
C=C(c1ccc(C(=O)O)cc1)c1cc2c(cc1C)C(C)(C)CCC2(C)C	inactive	
C[C@@H]1C[C@H]2[C@@H]3CCC4=CC(=O)C=C[C@]4(C)[C@@]3(F)[C@@H](O)C[C@]2(C)[C@@]1(O)C(=O)COP(=O)(O)O		0.00998 µM (active)
Cc1cccc(Nc2cc(Cl)nc(SCC(=O)O)n2)c1C	inactive	
C[C@]12C=CC(=O)C=C1CC[C@@H]1[C@@H]2C(=O)C[C@@]2(C)[C@H]1CC[C@]2(O)C(=O)CO	inactive	
CC(c1cc2ccccc2s1)N(O)C(N)=O (stereo unspecified)		34.3 µM (active)
Cc1ccc(C)c(OCCCC(C)(C)C(=O)O)c1	inactive	
CC(C)(Oc1ccc(C2CC2(Cl)Cl)cc1)C(=O)O (stereo unspecified)	inactive	
CN(CCOc1ccc(CC2SC(=O)NC2=O)cc1)c1ccccn1 (stereo unspecified)		30.8 µM (active)
CC(C)(Oc1ccc(Cl)cc1)C(=O)O	inactive	
CC(C)(Oc1ccc(CCNC(=O)c2ccc(Cl)cc2)cc1)C(=O)O	inactive	
